Compound activity: PubChem, National Center for Advancing Translational Sciences (NCATS)
Shown are actives, neighbours in structure and some others; about 3.3% of the full set was active somewhere.
PI5P4Ka inh: blocks human PI5P4K alpha kinase activity; P48426; PI5P4Kalpha enzyme, ADP-Glo luminescence, 60 min; stronger effect = lower value; max response, %; hit rate 1.2% among 330,000; active = max response of -50% or lower; inconclusive = between -30% and -50%; inactive = -30% or higher; note: value at the top dose of about 77 µM
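ADP-Glo luminescence end-point read after a 60 min room-temperature kinase reaction of PI5P4Kalpha plus substrate, initiated with ATP at 5 microM final. Buffer: 0.038 M HEPES pH 7.4, EGTA, 0.1% CHAPS, 5% DMSO.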
LDHA block: LDHA (human) enzyme inhibition. P00338. purified LDHA, NADH/diaphorase-resazurin fluorescence; stronger effect = lower value. activity change, % (values are at about 110 or 230 µM). hit rate 0.15% among 480,000. AID 1347041; in the data active = activity change below about -30%; inconclusive = mostly about -25% to -30%
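Remaining NADH was detected by diaphorase (0.133 mg/mL) converting 37 µM resazurin to fluorescent resorufin, read at 0 and 20 minutes. The preceding 5-minute room-temperature reaction used 2 nM LDHA, 0.2 mM sodium pyruvate and 0.06 mM NADH at pH 7.4.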
DRD3 agonist: activates the human D3 dopamine receptor. hit rate 0.58% among 410,000. AID 652048. P35462. D3R DiscoveRx beta-arrestin cells, luminescence, 90 min. max activation, %; in the data active = max activation above about 30%
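Agonist-mode cell screen: cells plated at 1500/well and incubated overnight at 37 °C, then exposed to library compounds for 90 min at 37 °C. Detection reagent was added for 30–60 min at room temperature, and luminescence was read.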
PI4K2A inh: inhibitors of human PI4K2A; purified PI4K2A, ADP-Glo luminescence, 1 h; stronger effect = lower value; AID 1346378; hit rate 0.13% among 420,000; Q9BTU6; activity change, negative = inhibition, % at 76.9 µM; in the data active = activity change below about -50%; inconclusive = mostly about -30% to -49%
Target sequence (Q9BTU6 whole entry, looked up): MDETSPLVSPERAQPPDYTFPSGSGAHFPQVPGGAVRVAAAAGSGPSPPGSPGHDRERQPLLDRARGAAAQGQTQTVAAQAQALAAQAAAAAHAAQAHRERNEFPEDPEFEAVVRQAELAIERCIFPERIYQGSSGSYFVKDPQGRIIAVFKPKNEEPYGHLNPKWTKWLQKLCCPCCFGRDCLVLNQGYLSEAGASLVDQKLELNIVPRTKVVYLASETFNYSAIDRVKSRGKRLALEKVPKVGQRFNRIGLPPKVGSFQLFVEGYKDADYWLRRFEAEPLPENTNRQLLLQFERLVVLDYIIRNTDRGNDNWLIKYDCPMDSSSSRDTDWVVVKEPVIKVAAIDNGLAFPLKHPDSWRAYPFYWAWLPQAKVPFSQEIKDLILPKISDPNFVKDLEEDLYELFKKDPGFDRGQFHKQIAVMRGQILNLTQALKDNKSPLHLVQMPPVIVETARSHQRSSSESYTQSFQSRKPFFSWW
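PI4K2A activity was measured by ADP-Glo luminescence: enzyme (4 ug/mL stock) and phosphatidylinositol (1.2 mM stock) in Tris pH 7.5/MgCl2/EGTA/Triton X-100 buffer were reacted with ATP (300 microM stock) for one hour at ambient temperature.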
DRD3 antagonist: blocks the human D3 dopamine receptor; P35462; D3R cells, DiscoveRx beta-arrestin luminescence, antagonist mode; stronger effect = lower value; max response, negative = inhibition, %; hit rate 2.5% among 360,000; AID 652054; in the data active = max response below about -50%; inconclusive = no clear call, values can overlap the other calls
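Cells expressing the human receptor were seeded at 1500 cells/well, incubated overnight at 37 degrees C in 5% CO2, then exposed to library compounds with dopamine controls for 90 minutes at 37 degrees C before luminescent detection.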
Hits are given with their value; – = inactive; ? = inconclusive; · = no result shown; ! = repeats disagree.

SMILES | PI5P4Ka inh | LDHA block | DRD3 agonist | PI4K2A inh | DRD3 antagonist
CC(C)n1nc(C(=O)OCC(=O)Nc2cc(Cl)ccc2Cl)c2ccccc2c1=O | · | – | · | · | ·
COc1ccccc1CN(C)C(=O)c1cc(-c2cc(OC)c(OC)c(OC)c2)nc2ccccc12 | – | – | – | – | –
CCN(CC)c1ccc(/C=C(\C#N)C(=O)c2ccc(Br)cc2)cc1 | – | – | – | – | –
COc1ccc(C2=NN(C(=O)CCC(=O)O)C(c3ccc(OC)c(OC)c3)C2)cc1 (configuration not stated) | – | – | – | – | -50
O=C(O)c1cc(Cl)c2c(c1)[C@@H]1C=CC[C@@H]1[C@H](c1ccc(S(=O)(=O)N3CCOCC3)cc1)N2 | -53 | – | – | – | –
COc1ccc(NC(=O)Cn2cnc3c2c(=O)n(C)c(=O)n3C)cc1OC | · | – | · | · | ·
O=C(OCc1ncc(-c2ccc(Cl)cc2)o1)c1c(F)cccc1F | · | – | · | · | ·
Cc1sc2ncnc(N3CCC(C(=O)NNC(=O)COc4ccccc4Cl)CC3)c2c1C | – | – | 30 | – | –
Cc1ccc2oc(=O)c3cc(C(=O)NCCCN4CCCCCC4)sc3c2c1 | – | – | – | – | –
Cc1oc(-c2ccccc2)nc1C(=O)OCC(=O)NC(=O)NC1CCCCC1 | · | – | · | · | ·
CCOC(=O)CCC(NC(=O)c1cncc(O)c1)C(=O)OCC (configuration not stated) | – | – | – | – | -64.5
COCCn1c(C)cc(C(=O)COC(=O)c2ccc(Br)o2)c1C | – | – | – | – | -81.7
Cc1c(Cl)cccc1NC(=O)CSc1nnc2[nH]c(=O)c(C(C)(C)C)nn12 | · | – | · | · | ·
CC(C)CCNC(=S)Nc1cccc(Cl)c1 | · | – | · | · | ·
CCOc1ccc(CCN2C(=S)N([C@@H](Cc3ccc(O)cc3)CN3CCCC3CN3C(=S)NC[C@@H]3Cc3ccc(O)cc3)C[C@@H]2CC(C)C)cc1 (some centres not stated) | – | – | – | – | -68.2
CC(CN(C)Cc1ccccc1)OC(=O)c1ccccc1F (configuration not stated) | – | – | – | – | –
CCN(CC)S(=O)(=O)c1ccc(C)c(C)c1 | · | – | – | – | –
CCOC(=O)C1=C(C)NC(=O)CC1c1cc2c(cc1Br)OCO2 (configuration not stated) | – | – | – | – | -51
CCCSc1nn2c(=O)c3ccccc3nc2s1 | – | – | – | – | -50.6
Cc1nc(/C=C/C(=O)N(CCc2ccccc2)Cc2cccs2)cs1 | · | – | · | · | ·
O=C(NNC(=S)Nc1ccccc1)c1ccncc1 | – | – | – | – | ?
NC(=O)c1ccc(NC(=O)COC(=O)/C=C/c2ccc(Br)o2)cc1 | -58 | – | – | – | –
O=C(NCCc1ccncc1)c1ccccc1Br | · | – | · | · | ·
C=CCNCCCCOc1ccccc1-c1ccccc1 | – | – | – | – | -93
CCC1(C)Cc2nc3sc4c(=O)n(CC(=O)NCCc5ccccc5)cnc4c3cc2CO1 (configuration not stated) | · | – | · | · | ·
SMILES | PI5P4Ka inh | LDHA block | DRD3 agonist | PI4K2A inh | DRD3 antagonist
COc1ccccc1CNC(=O)CCc1ncc(-c2ccccc2)o1 | · | – | · | · | ·
O=C(N[C@@H](Cc1ccccc1)C(=O)OCc1ccccc1)c1nc[nH]c1C(=O)NCc1ccccc1 | – | – | – | – | -75
CN1CCN(c2ccc(CNC(=O)C3Cc4c(-c5ccc(Cl)cc5)ccnc4O3)cc2)CC1 (configuration not stated) | – | – | – | – | -55.6
Cc1cccc(C)c1NC(=O)c1nc(S(=O)(=O)Cc2ccccc2)ncc1Cl | – | – | – | – | -64
C(=C\c1ccco1)/c1nc2ccccc2[nH]1 | – | – | – | – | –
O=C1Cc2ccccc2Sc2ccccc21 | – | – | – | – | –
CCOC(=O)c1sc(NC(=S)NC(=O)CC(C)C)cc1C | – | – | – | – | -78.3
O=C(O)CCS(=O)(=O)c1cccc2cccnc12 | · | – | – | – | –
CC(O)CNCCOc1ccccc1OCc1ccccc1 (configuration not stated) | – | – | – | – | -79.7
CS(=O)(=O)Nc1cccc2cccnc12 | – | – | – | – | -56.9
Cc1cc(Sc2ccc([N+](=O)[O-])cn2)ccc1Br | – | – | – | – | –
O=C1C=C(c2ccccc2)C[C@@H](c2ccc(Cl)cc2)C1 | – | – | – | – | –
O=C(COC(=O)c1c2c(nc3ccccc13)/C(=C/c1ccco1)CC2)NC1CCCC1 | -71 | – | – | ? | –
O=c1c2ccccc2nc2sc(NCc3ccccc3)nn12 | · | – | · | · | ·
Cc1ccc(C)c(Cc2c(C)nc3c(C(=O)N4CCOCC4)cnn3c2C)c1 | · | – | 31 | – | –
COc1ccc(NC(=O)CN2CCc3ccccc3C2)cc1 | – | – | – | – | -80.1
O=C(Nc1ccccc1C(=O)NCc1ccccc1)c1ccccc1Br | – | – | – | – | –
Cc1ccc(-c2nn3c(=O)c(NC(=O)c4ccccc4C)cnc3o2)cc1 | · | – | · | · | ·
CN(C)CCN1CCN(C2CN(Cc3cn(Cc4cccc(C(F)(F)F)c4)nn3)S(=O)(=O)C2)CC1 (configuration not stated) | – | – | – | – | -72.1
O=C(O)C(c1c[nH]c2ccc(Cl)cc12)N1CCN(C/C=C/c2ccccc2)CC1 (configuration not stated) | · | – | · | · | ·
Cc1ccnc2nc(NC(=O)c3ccco3)nn12 | – | – | – | – | -66.1
CCN(CC)CCN(C(=O)c1ccc2c(c1)OCCO2)c1nc2cc(C)cc(C)c2s1 | – | – | – | – | ?
CC(C)n1c(NCCO)nc2ccccc21 | – | – | – | – | –
CC(O)CNCCOc1ccccc1-c1ccccc1 (configuration not stated) | – | – | – | – | -80.0
Cc1ccc2oc(=O)c3cc(C(=O)NCCCN4CCc5ccccc5C4)sc3c2c1 | – | – | – | – | -55.5
SMILES | PI5P4Ka inh | LDHA block | DRD3 agonist | PI4K2A inh | DRD3 antagonist
CCN(CC)C(=O)[C@H]1CC(CC(=O)NCCc2ccccn2)C(=O)N2CCc3c([nH]c4ccccc34)[C@]12C (some centres not stated) | – | – | – | – | -54.5
COc1ccccc1C(C)NCC(=O)Nc1c(F)cccc1F (configuration not stated) | – | – | – | – | -56
O=c1[nH]c(-c2ccccn2)nc2ccccc12 | – | – | – | ? | -74
CCc1ccccc1NC(=O)NC1CC2CCC(C1)N2Cc1ccco1 (configuration not stated) | – | – | – | – | ?
COCCNC(=O)c1ccc(C)cc1C | – | – | – | – | –
Cc1ccc2nc3c(c(N)c2c1)CCN3c1ccccc1 | – | – | – | – | -77
O=C(COc1ccc(Br)cc1)N1CCCCCC1 | · | – | – | – | -59
COc1ccccc1/C=C/C=N/n1c(-c2ccc(F)cc2)n[nH]c1=S | – | – | – | – | –
Cc1ccc(N=C2C(=O)Nc3ccc(Br)cc32)cc1 | – | – | – | – | -67
O=C(c1ccccc1)c1oc(-c2ccccc2)c(Cl)c1-c1ccccc1 | · | – | · | · | ·
